Assay outcomes (PubChem)
The full list was thinned out, with hits kept by preference.
TTR transcr act: TTR transcription activators in neuroblastoma reporter cells, primary screen, cell-based, luminescence, SH-SY5Y, TTR promoter Gaussia luciferase. 100% = recombinant luciferase protein wells. activation, % at 16.7 µM. 92,000 tested, 1.3% active. AID 1117267, 2014;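 active = activation above the mean of all tested compounds plus 3 SD, cut at about 9.5% in these data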;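 also: cells exposed to compounds for one day before reading; 0% = median of all test compound wells on the plate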
TTR inh HuH7: TTR promoter reporter inhibitors in hepatoma cells, counter-screen for TTR transcription activator project, cell-based, luminescence, HuH7 hepatoma | shares compounds with TTR transcr act | HuH7 TTR promoter-Gaussia luciferase reporter | inhibition, % at 16.7 µM | 1,100 tested, 4% active;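 active = average inhibition above the solvent-only control wells' mean plus 3 SD, cut at about 15% in these data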;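 also: 0% = cells with DMSO only and 100% = cells with inhibitor control FD; inhibitors lower well luminescence so higher value means more inhibition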
TTR act confirm: TTR transcription activators, retest, confirmation, cell-based, luminescence, SH-SY5Y, triplicate | shares compounds with TTR transcr act | SHSY5Y TTR promoter Gaussia luciferase; 100% = purified Lucia enzyme wells, no cells | activation, % at 16.7 µM | 1,100 tested, under 10 active | AID 1117280, 2014;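 active = mean activation above a set limit taken from the earlier primary screen, cut at about 11% in these data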;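 also: 0% = DMSO-treated cells and 100% = recombinant Lucia luciferase without cells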
An asterisk follows results filed as active.

SMILES	TTR transcr act	others
O=C(Nc1ccc2c(c1)OCO2)c1cncc(Br)c1	11*	TTR inh HuH7=-3;TTR act confirm=0
COC(=O)c1cccc(Cn2ccc3ccc(-c4ccc5ccn(C(=O)c6ccccc6OC)c5c4)cc32)c1	3
COC(=O)c1ccc(Cn2ccc3ccc(-c4ccc5ccn(C(=O)c6ccccc6C)c5c4)cc32)cc1	0
CCn1c(=O)c(CCC(=O)NCC2CCCO2)c(C)c2c(C)nn(-c3ccc(C)cc3)c21 (configuration not stated)	-1
Cc1ccc(S(=O)(=O)N(C)C)cc1NC(=O)c1cccs1	1
c1ccc(-c2cc(-c3ccncc3)nc3ccc4ccccc4c23)cc1	11*	TTR inh HuH7=12;TTR act confirm=-1
Cc1ccc(-c2cc(C(=O)N/N=C/C=C/c3ccccc3)n[nH]2)s1	13*	TTR inh HuH7=-32;TTR act confirm=0
CC(C)NC(=O)N(C)C[C@H]1OCc2cnnn2CCCC(=O)N([C@H](C)CO)C[C@H]1C	1
O=C(Cc1nnc(NC(=O)Nc2ccc(F)cc2)s1)Nc1ccccc1	3
CN(C)S(=O)(=O)c1cc(NC(=O)CSc2cccc[n+]2[O-])ccc1Cl	1
C=CCNC(=S)/C(=C(\[O-])c1ccc(Cl)cc1)[n+]1ccccc1	1
CCCC/C=C1/[C@H](CC)N(C)C2=N[C@@H](c3ccccc3)CC(=O)N21	-1
COc1ccccc1C1=NOC(Cn2c(NCC3CCCO3)nc3c2c(=O)n(C)c(=O)n3C)C1 (configuration not stated)	0
COc1ccc(OC)c(NC(=O)O[C@@H]2CC[C@@]34CCCN3C(=O)CCC[C@H]4C2)c1	1
CSCCC(NC(=O)C1CCC(C)CC1)C(=O)O (configuration not stated)	58*	TTR inh HuH7=7;TTR act confirm=3
O=C(OCc1cccc([N+](=O)[O-])c1)c1ccc[nH]c1=O	-1
COc1ccccc1N(C(=O)c1snc(C(N)=O)c1N)C(C(=O)NC1CCCC1)c1ccc(N(C)C)cc1 (configuration not stated)	-2
COCCN1C(=O)CCC1(C)C(=O)Nc1ccc2ccccc2c1 (configuration not stated)	-1
Cc1ccc(N2CC(C(=O)N/N=C/c3c(F)cccc3Cl)CC2=O)cc1 (configuration not stated)	0
CN(C)c1cccc(-c2cnc(N3CCC(C(N)=O)CC3)nc2)c1	1
COC(=O)C1=C(C)N=C2SCCC(=O)N2C1c1ccc(C(=O)OC)cc1 (configuration not stated)	16*	TTR inh HuH7=-7;TTR act confirm=2
CCCC1CCC2(CC1)CCC2OC(=S)Nc1ccc(I)cc1 (configuration not stated)	0
O=C(COc1ccc(F)cc1Cl)Nc1nnc(-c2ccc(F)c(F)c2)o1	-1
COc1ccccc1-c1nn(Cc2ccccc2)cc1C(=O)NCC(c1ccco1)N1CCCC1 (configuration not stated)	0
O=C(COc1cccc(Br)c1)Nc1ccc(N2CCOCC2)cc1N1CCOCC1	-2
SMILES	TTR transcr act	others
COC(=O)[C@]12C[C@H](CC(=O)NCc3cccc4ccccc34)C(=O)N(Cc3ccc(Cl)cc3Cl)C1=C[C@H](C(C)C)O[C@@H]2C1CC1	1
Nc1cccc2[nH]c(=O)c3ccccc3c12	1
CCOC(=O)[C@]12CCCC=C1N(Cc1ccccc1)C(=O)[C@H](CC(=O)NCc1ccc(OC)c(OC)c1)C2	-2
CNC(=S)NNC(=O)c1sc(-c2cc(C)on2)nc1C	14*	TTR inh HuH7=-7;TTR act confirm=-1
CCc1noc(C)c1C(=O)N1CCN(S(=O)(=O)c2ccc(Br)cc2)CC1	1
C[C@@H]1CCCCO[C@H](CN(C)S(=O)(=O)c2cccs2)[C@H](C)CN([C@@H](C)CO)C(=O)c2cc(NC(=O)NC3CCCCC3)ccc2O1	0
Oc1ccccc1NCC(O)Cn1ccc2ccccc21 (configuration not stated)	11*	TTR inh HuH7=5;TTR act confirm=-1
O=C(NCC1CCCN1S(=O)(=O)c1cccs1)c1cccc([N+](=O)[O-])c1 (configuration not stated)	5
COC(=O)[C@]12C[C@H](CC(=O)NCc3cccs3)C(=O)N(Cc3ccc(Cl)cc3Cl)C1=C[C@H](C(C)C)O[C@@H]2C1CC1	0
Cn1cnnc1SCc1ccc(C(=O)NN)cc1	-1
CCOC(=O)C1=C[C@@H](C(C)C)N(S(=O)(=O)c2ccc([N+](=O)[O-])cc2)[C@H]1c1ccccc1	-3
CC(=O)c1cc(C#N)c(Oc2ccccc2)nc1C	-2
C[C@@H]1COc2cc(N3CCSCC3)ccc2S(=O)(=O)N1C	-1
CC(C)COc1ccc(-c2csc(N3CCC(C(N)=O)CC3)n2)cc1	-4
COC(=O)c1cc(COC(=O)c2nc3nc(C)cc(C)n3n2)oc1C	10*	TTR inh HuH7=-11;TTR act confirm=-1
COc1cc(C2(c3ccc(O)c(OC)c3)C(=O)N(C)c3ccc(C)cc32)ccc1O	1
CC(C)(C)[C@H]1C=C(C(=O)O)O[C@@H](OCCCCO)C1	2
Cc1cn(S(=O)(=O)c2ccc(Cl)cc2)c(C)n1	2
O=C(CCNC(=O)c1ccccc1)Nc1ccc(F)c(Cl)c1	3
Cc1ccc(F)cc1C(=O)N1CCCC(c2cc(C(=O)Nc3ccccc3Cl)no2)C1 (configuration not stated)	-2
O=C(N/N=C\C=C\c1ccco1)c1cc(-c2ccc3ccccc3c2)n[nH]1	3
CCCNC(=O)c1csc(Nc2cccc3ccccc23)n1	0
O=S(=O)(c1ccc(-c2n[nH]c(=S)o2)cc1)N1CCCCC1	0
COc1ccccc1NC(=S)OCCN1CCCC12CCC(c1ccccc1)CC2 (configuration not stated)	1
CCCCCCCCN1C(=O)[C@H](CC(=O)NCCCN2CCCC2=O)C[C@@]2(C(=O)OC)CC(C)(C)CC=C12	4
SMILES	TTR transcr act	others
NS(=O)(=O)c1ccc(S(=O)(=O)N(CCc2ccccc2)Cc2ccccn2)cc1	2
COC(=O)c1ccc(-c2nc(-c3ccc(Br)o3)no2)cc1	-2
CC(=O)c1ccc(N2C(=NC(=O)C3CCCO3)SC3CS(=O)(=O)CC32)cc1 (configuration not stated)	-2
COc1cccc(CNC(=O)[C@@H]2CCCN2C(=O)[C@H]2CCCCN2C(=O)c2ccc(Cl)cc2)c1	0
CN(C)NC(=O)c1cccc(Cl)c1	3
N/C(CCN1CCOCC1)=N/O	10*	TTR inh HuH7=-16;TTR act confirm=0
O=C(OCC#CCSc1nnc(-c2cccc3ccccc23)o1)c1ccc(SC(F)(F)F)cc1	-1
C=CCC[C@@H](Cc1ccc(F)cc1)C(=O)OC[C@@H]1CCCN1C(=O)[C@H](CC=C)CC(=O)N[C@H](CO)Cc1ccccc1	17*	TTR inh HuH7=0;TTR act confirm=-2
CCOC(=O)[C@@]12CCC3=C1N(CCC3)C(=O)[C@H](CC(=O)N1CCN(C(=O)C3CC3)CC1)C2	-1
CCOC(=O)[C@@]12CCC3=C1N(CCC3)C(=O)[C@H](CC(=O)N1CCCC1)C2	-1
O=C(/C=C/c1ccc(-c2ccccc2)cc1)NC1=NCCS1	3
O=C(NC1CCCCC1)c1cccc(S(=O)(=O)N2CCOCC2)c1	2
COc1ccc(/C=[N+](\[O-])C2N(c3ccccc3)C(=S)SC2(C)C)cc1OC (configuration not stated)	-2
COc1ccc(/C=N/n2c(-c3n[nH]c4c3CCC4)n[nH]c2=S)c(OC)c1OC	5
COc1ccc(OC)c(NC(=O)C2CCC(CNc3c(N4CCC(C)CC4)c(=O)c3=O)CC2)c1 (configuration not stated)	15*	TTR inh HuH7=1;TTR act confirm=2
COc1ccc(C(OC(=O)c2ccco2)C(=O)NC(C)(C)C)cc1 (configuration not stated)	26*	TTR inh HuH7=-2;TTR act confirm=-1
